Screens: PubChem BioAssay, National Center for Advancing Translational Sciences (NCATS)
In the library only some 19% were active in any assay of this set; here they are far more common.
DT40 TDP1 no CPT: qHTS for Inhibitors of human tyrosyl-DNA phosphodiesterase 1 (TDP1): qHTS in cells in absence of CPT | DT40 Tdp1-/- hTDP1 cells, no CPT, ATP luminescence, 48 h | Potency, µM (series often up to 46.2 µM), inactives show at the top dose activity change, negative = growth inhibition, most hits filed as inhibitors | 15% of 420,000 active; further: potency means the concentration at half of the fitted maximal effect; nearly all actives have a fitted effect of over 55% in size
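Stably hTDP1-transfected Tdp1-null chicken DT40 cells were treated with library compounds minus camptothecin and grown for at least 48 hr at 37 °C, after which cellular ATP was quantified by luminescence.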
IL-1B inflam inh: qHTS for Inhibitors of Inflammasome Signaling: IL-1-beta AlphaLISA Primary Screen; 4.7% of 360,000 active; AID 743279, 2014; activity change, % at 57.5 µM; THP-1 LPS/ATP IL-1B secretion, AlphaLISA, 16 h; active compounds read low; in the data active means activity change below about -50%; inconclusive means mostly about -30% to -49%
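THP-1 cells pretreated 1 hr with compounds (up to 57.5 uM final), then stimulated with LPS (250 ng/mL final) plus ATP (1.25 mM final); secreted IL-1B measured by AlphaLISA after 16 hr, decreased signal indicating inhibition.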
HT1080 IDH1KD tx: qHTS for induction of synthetic lethality in tumor cells producing 2HG: qHTS for the HT-1080-IDH1KD cell line; Potency, µM (titrated, usually from 46.1 µM), for inactives: top-dose activity, negative = toxicity, hits mostly cytotoxic; AID 686971, 2013; HT-1080 IDH1 knockdown viability, ATP luminescence, 48 h; 2% of 360,000 active;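 further: potency means the concentration at half of the fitted maximal effect; 0% = DMSO wells and -100% = cell-free medium wells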
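% activity derives from luminescence (CellTiter-Glo), normalised to DMSO and no-cell wells. HT-1080-IDH1KD cells, 750/well, had 48 h compound exposure at 37 °C.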
DT40 TDP1 CPT: qHTS for Inhibitors of human tyrosyl-DNA phosphodiesterase 1 (TDP1): qHTS in cells in presence of CPT; chicken DT40 Tdp1-/-;hTDP1 cells + 20 nM CPT, ATP luminescence, 48 h; Potency, µM (highest dose often 46.2 µM), without a hit: top-dose activity change, negative = growth inhibition, most hits filed as inhibitors; 12% of 420,000 active; further: potency means the concentration at half of the fitted maximal effect; nearly all actives have a fitted effect of over 55% in size
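Cell growth measured by CellTiter-Glo luminescence after a minimum 48 h, 37 C compound exposure with 20 nM CPT in Tdp1-knockout DT40 cells stably expressing hTDP1, seeded 400/well; qHTS titration format.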
HT1080NT lethal: qHTS for induction of synthetic lethality in tumor cells producing 2HG: qHTS for the HT-1080-NT fibrosarcoma cell line; HT-1080-NT fibrosarcoma viability, CellTiter-Glo ATP luminescence, 48 h; Potency, µM (titrated, usually from 46.1 µM), inactives show at the top dose activity, negative = less viability, actives largely listed as cytotoxic; 1.6% of 360,000 active; AID 686970, 2013;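 further: NT is the 2HG producing partner of a matched IDH1 knockdown line; potency means the concentration at half of the fitted maximal effect; 0% = DMSO-treated cells and -100% = media-only wells without cells; nearly all actives have a fitted effect of over 55% in size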
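HT-1080-NT; 750 cells/well; 5% FBS RPMI; 48 h compound, 37 degrees C; CellTiter-Glo luminescence; curve fitting and curve-class assignment.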
ELG1 DNA repair: qHTS screen for small molecules that inhibit ELG1-dependent DNA repair in human embryonic kidney (HEK293T) cells expressing luciferase-tagged ELG1. HEK293T ELG1-luciferase reporter, luminescence, 16 h; DNA damage induced by 5-fluorouridine. Potency, µM (highest dose often 46.1 µM), for inactives: at the top dose activity change, negative = inhibition, actives largely listed as inhibitors. 2.3% of 330,000 active. AID 504467, 2011; further: potency means the concentration at half of the fitted maximal effect; nearly all actives have a fitted effect of over 55% in size
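Step one: seed 2,000 cells per well. Step two: pin-transfer compound or DMSO alongside 5-fluorouridine. Step three: incubate 16 hr, 37 °C, 5% CO2. Step four: add ONE-Glo, wait 30 min, read luminescence.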
* marks the source's active call; other numbers are inactive results; ? = inconclusive; / = not tested or not shown; [ ] = another dose, or the depositor's remark. Unless noted, the call rests on the fitted dose curve; in most records, active means well fitted curve in the direction sought with a large enough effect; inconclusive means small, poorly fitted or top-dose-only effect, or another doubt; inactive means no such curve, though single readings can be large; an effect the other way counts as inactive or inconclusive. Unless noted, on the % scale 0 is the no-effect control and ±100 the full control effect.

SMILES | DT40 TDP1 no CPT | IL-1B inflam inh | HT1080 IDH1KD tx | DT40 TDP1 CPT | HT1080NT lethal | ELG1 DNA repair
COc1ccc(CNC(=O)CNC(c2ccccc2)c2ccccc2)cc1OC | 7.3µM* | -12 | -2% | -5% | -6% | 8%
OB(O)c1ccc(B(O)O)cc1 | -6% | / | / | 3% | / | /
CN(C)C(=O)c1ccc(-c2nccc(N(C)Cc3ccco3)n2)cc1 | -17% | / | / | -5% | / | /
COc1ccc(-c2nc(CCNC(=O)c3cccs3)cs2)cc1OC | 21µM* | / | / | ? | / | /
O=C(CSc1nnc(-c2ccncc2)n1Cc1ccccc1)NC1CCCc2ccccc21 (stereo unspecified) | ? | -21 | 19% | -30% | 3% | ?
C[C@H]1CN([C@@H](C)CO)C(=O)c2cc(NC(=O)C3CCCCC3)ccc2O[C@H]1CN(C)S(=O)(=O)c1ccccc1 | ? | -6 | 5% | 21µM* | 1% | ?
CN(C)c1ccc(/C=C2\N=C(c3ccc(Cl)c([N+](=O)[O-])c3)NC2=O)cc1 | 10µM* | -3 | 3% | ? | -1% | 8%
CCc1ccc(NC(=O)c2c(C(=O)Nc3ccccc3)sc3nc(C)cc(=O)n23)cc1 | ? | -5 | -13% | ? | ? | 2%
Cc1ccc(-n2ncc3c(Nc4ccc(Oc5ccccc5)cc4)ncnc32)c(C)c1 | 23µM* | / | / | 16µM* | / | /
Cc1cc(-n2c(SCC(=O)NCCC3=CCCCC3)nc3n[nH]c(C)c3c2=N)ccc1Cl | 8.2µM* | 14 | ? | 16µM* | 18µM* | -1%
CCCCCCCCSC1=CC(=O)C(OC)=C(OC)C1=O | 1µM* | 0 | -1% | 1.2µM* | 3% | /
CC(O)C1CCC2C3CCC4CC(O)CCC4(C)C3C(=O)CC12C (stereo unspecified) | ? | -9 | 2% | -27% | 1% | /
Brc1ccc(-c2ccc(/C=N/Nc3nncc(-c4ccccc4)n3)o2)cc1 | 18µM* | -3 | 14% | ? | 4% | ?
O=C(O)c1cccc(-c2csc(C(O)(c3ccccc3)C(F)(F)F)n2)c1 (stereo unspecified) | -6% | -9 | 5% | 2% | 17% | /
O=C(O)Cn1c(C(=O)Nc2nc(-c3ccccc3Cl)cs2)cc2ccccc21 | -16% | / | / | -6% | / | /
S=C(Nc1ccccc1Cl)N(Cc1ccccc1)Cc1ccccn1 | ? | -52* | -18% | ? | -11% | ?
Cc1cccc(-n2c(=O)c3c(c4cc(C)ccc4n3C)n(CC(=O)NCC3CCCO3)c2=O)c1 (stereo unspecified) | -18% | / | / | 0% | / | /
O=C1C(Nc2ccccc2)=CC(=O)c2ncccc21 | 1.1µM* | / | / | 1µM* | / | /
O=C(NCCc1nc2ccccc2[nH]1)/C(=C/c1ccc2c(c1)OCO2)NC(=O)c1ccc(Cl)cc1Cl | ? | -99* | ? | ? | ? | ?
Cc1cccc(OCCCC(=O)NNC(=O)c2ccncc2)c1 | -15% | 15 | 5% | -17% | 7% | 14%
C/C(=N\NC(=O)C1(C)CC1(Br)Br)c1ccc(NC(=O)c2ccc(C)o2)cc1 (stereo unspecified) | 18µM* | 51 | -9% | 13µM* | 0% | ?
Cc1nc(Cn2c3ccc(NC(=S)NC4CCCCC4)cc3c(=O)n2C)cs1 | ? | 7 | 4% | ? | 0% | /
COc1ccc(N2C(=O)CS(=O)(=O)C23C(=O)N(Cc2ccccc2)c2ccccc23)cc1 (stereo unspecified) | ? | / | / | -29% | / | /
CCOC(=O)c1oc2ccccc2c1NC(=O)c1cccc(OC)c1OC | 18µM* | 19 | ? | 16µM* | ? | ?
COc1ccc(N(CC(=O)NC2CCCCC2)C(=O)CCC(=O)Nc2nc(C)cs2)cc1OC | -14% | 8 | -1% | -19% | 5% | 12%
SMILES | DT40 TDP1 no CPT | IL-1B inflam inh | HT1080 IDH1KD tx | DT40 TDP1 CPT | HT1080NT lethal | ELG1 DNA repair
N#CC(=Nc1ccccc1)c1ccccc1 | -11% | -25 | 5% | -1% | 8% | /
CCc1ccccc1N(C)C(=O)C1CCCN(c2ncnc3c2nc2n3CCCCC2)C1 (stereo unspecified) | 4.1µM* | / | / | 18µM* | / | /
COC(=O)c1ccc(-n2c(C)cc(C(=O)CSc3cccc[n+]3[O-])c2C)cc1 | ? | 11 | -18% | -25% | -2% | -1%
CC1Cc2cc(-c3csc(NC(=O)Cc4cccs4)n3)ccc2N1S(C)(=O)=O (stereo unspecified) | 23µM* | -22 | ? | ? | -11% | 4.6µM*
COc1ccc(CN(C)C(=O)c2cccc(S(=O)(=O)NCc3ccccc3)c2)cc1F | 8% | 9 | 3% | -11% | 4% | /
CCc1ccccc1NC(=O)c1sc2nc(C)cc(C)c2c1N | ? | ? | -4% | 18µM* | -17% | -5%
CC(C)C(=O)Nc1ccc(S(=O)(=O)N2CCC(c3nc4ccccc4[nH]3)CC2)cc1 | 21µM* | -23 | -19% | ? | -16% | 5.8µM*
CSc1nc(C(=O)N2CCCC(N3CCN(c4ccccc4C)CC3)C2)cs1 (stereo unspecified) | 18µM* | 5 | -4% | 21µM* | -19% | ?
COc1ccc(O)c(-c2cc(-c3cccs3)[nH]n2)c1 | ? | 0 | ? | 15µM* | ? | ?
CCNC(=O)C1(C)CCN(C(=O)C(c2ccccc2)c2ccccc2)C1 (stereo unspecified) | -9% | 8 | 8% | 3% | 25% | /
COc1cccc(CC2(CO)CCCN(CC3=Cc4cc(Cl)ccc4OC3)C2)c1 (stereo unspecified) | ? | -28 | -14% | -10% | -7% | -18%
CC1=C(C(=O)OCc2ccccc2)C(c2ccc(Br)cc2)NC(=O)N1CCCCCC(=O)O (stereo unspecified) | -14% | 24 | -14% | -7% | -1% | /
CCCCNC(=O)C1(C)CCCCN1Cc1ccc(-c2ccccc2)cc1 (stereo unspecified) | 8.2µM* | 16 | ? | 13µM* | ? | /
COc1cccc(CSC(C(=O)O)c2ccccc2)c1 (stereo unspecified) | 3% | 15 | 15% | 4% | 10% | /
